Assay outcomes from PubChem BioAssay.
Most compounds without a hit are left out; they make up all but 19% or so of the library.
Giardia killer: kills Giardia lamblia. Giardia lamblia trophozoite viability. activity change, % at 7.66 µM, hits read low. 340,000 tested, 0.15% active. AID 540267; in the data active = activity change below about -80%; inconclusive = between about -30% and that limit;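 note: parasites exposed to compound for two days anaerobically before the ATP read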
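Trophozoite viability was measured as ATP-dependent luminescence, read 15-30 min after reagent addition. Before that, parasites at 100 cells/well were exposed to compounds for 48 h, anaerobically, at 37 deg C.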
ELG1 DNA repair: blocks ELG1-dependent DNA repair in HEK293T cells | Potency, µM (titrated, usually from 46.1 µM), inactives show at the highest dose activity change, negative = inhibition, usual class: inhibitors | HEK293T ELG1-luciferase reporter, luminescence, 16 h; DNA damage induced by 5-fluorouridine | AID 504467 | 330,000 tested, 2.3% active; note: potency is the fitted concentration of half-maximal effect; nearly all actives have a fitted effect of over 55% in size
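Quantitative HTS, concentration-response format. 2,000 cells/well co-treated with 5-fluorouridine and compound, 16 hr in 5% CO2 at 37 °C; ONE-Glo luminescence read after 30 min.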
IL-1B inflam inh: inhibitors of inflammasome signaling (IL-1 beta secretion). THP-1 LPS/ATP IL-1B secretion, AlphaLISA, 16 h; active compounds read low. activity change, % at 57.5 µM. 360,000 tested, 4.7% active; in the data active = activity change below about -50%; inconclusive = mostly about -30% to -49%
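THP-1 cells pretreated 1 hr with compounds (up to 57.5 uM final), then stimulated with LPS (250 ng/mL final) plus ATP (1.25 mM final); secreted IL-1B measured by AlphaLISA after 16 hr, decreased signal indicating inhibition.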
TDP1 cell noCPT: qHTS for Inhibitors of human tyrosyl-DNA phosphodiesterase 1 (TDP1): qHTS in cells in absence of CPT; DT40 Tdp1-/- hTDP1 cells, no CPT, ATP luminescence, 48 h; Potency, µM (series often up to 46.2 µM), for the others: at the highest dose activity change, negative = growth inhibition, most hits filed as inhibitors; 420,000 tested, 15% active; note: potency is the fitted concentration of half-maximal effect; nearly all actives have a fitted effect of over 55% in size
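Luminescent ATP content (CellTiter-Glo) served as the growth readout. Knockout chicken DT40 cells expressing human TDP1 were exposed to compounds without camptothecin for a minimum 48 hr at 37 °C.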
TDP1 inh: TDP1 (human) enzyme inhibition; AID 485290; Potency, µM (doses to about 130 µM), for the others: at the top dose activity change, negative = inhibition, usual class: inhibitors; Q9NUW8; 350,000 tested, 0.28% active; recombinant TDP1, AlphaScreen DNA substrate cleavage; note: potency is the fitted concentration of half-maximal effect; nearly all actives have a fitted effect of over 40% in size
Target sequence (Q9NUW8 whole entry, looked up): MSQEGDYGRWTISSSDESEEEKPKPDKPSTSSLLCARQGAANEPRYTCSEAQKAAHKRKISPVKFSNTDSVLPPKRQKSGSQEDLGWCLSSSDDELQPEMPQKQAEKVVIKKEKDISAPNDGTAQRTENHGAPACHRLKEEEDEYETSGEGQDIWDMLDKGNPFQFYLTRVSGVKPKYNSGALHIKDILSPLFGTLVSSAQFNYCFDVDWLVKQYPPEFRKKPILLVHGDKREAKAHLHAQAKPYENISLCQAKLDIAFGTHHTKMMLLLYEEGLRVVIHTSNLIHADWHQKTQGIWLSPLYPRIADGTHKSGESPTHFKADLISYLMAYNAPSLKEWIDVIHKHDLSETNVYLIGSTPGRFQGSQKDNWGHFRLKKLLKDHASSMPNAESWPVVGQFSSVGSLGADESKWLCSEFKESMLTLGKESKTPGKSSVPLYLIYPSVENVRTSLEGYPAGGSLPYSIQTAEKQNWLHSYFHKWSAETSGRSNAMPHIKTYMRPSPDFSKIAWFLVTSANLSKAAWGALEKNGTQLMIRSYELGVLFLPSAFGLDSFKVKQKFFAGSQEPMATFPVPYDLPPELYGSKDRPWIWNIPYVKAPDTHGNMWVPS
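Signal: AlphaScreen proximity between streptavidin donor and anti-FITC acceptor beads on intact substrate. Reaction: Tdp1 1 nM, substrate 15 nM final, 5 min RT after 15 min compound preincubation.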
DT40 TDP1 CPT: growth inhibition of DT40 Tdp1-/-;hTDP1 cells with camptothecin (screen for TDP1 inhibitors). 420,000 tested, 12% active. AID 686979. Potency, µM (top dose mostly 46.2 µM), without a hit: at the highest dose activity change, negative = growth inhibition, usual class: inhibitors. chicken DT40 Tdp1-/-;hTDP1 cells + 20 nM CPT, ATP luminescence, 48 h; note: potency is the fitted concentration of half-maximal effect; nearly all actives have a fitted effect of over 55% in size
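Cell growth measured by CellTiter-Glo luminescence after a minimum 48 h, 37 C compound exposure with 20 nM CPT in Tdp1-knockout DT40 cells stably expressing hTDP1, seeded 400/well; qHTS titration format.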
Active calls of the source: *; [ ] = another dose, or the depositor's remark. Unless noted, calls come from the whole dose curve; as a rule, active = well fitted curve in the direction sought with a large enough effect; inconclusive = small, poorly fitted or top-dose-only effect, or another doubt; inactive = no such curve, though single readings can be large; an effect the other way counts as inactive or inconclusive. % is set by controls: 0 for no effect and ±100 for the full control effect.

CCCCOc1ccc(NC2=NC3(CCCCC3)N=C(N)N2)cc1 was read as Giardia killer -24, ELG1 DNA repair -15%, IL-1B inflam inh -28, TDP1 cell noCPT 2.6µM*, TDP1 inh 9% and DT40 TDP1 CPT 5.2µM*.
`O=C(Nc1ccc(S(=O)(=O)N2CCCCC2)cc1)C1CC(=O)N(Cc2ccccc2)C1` (stereo not given) gave Giardia killer 3, ELG1 DNA repair -16%, IL-1B inflam inh 2, TDP1 cell noCPT -22%, TDP1 inh -3% and DT40 TDP1 CPT -13%.
`COc1ccc(Cc2nc(N)nc(N)n2)cc1` gave Giardia killer -1, ELG1 DNA repair 22%, IL-1B inflam inh 12, TDP1 cell noCPT -1%, TDP1 inh -1% and DT40 TDP1 CPT 1%.
For CN1CCN(C(=O)C2CCCN(S(=O)(=O)c3ccccc3)C2)CC1 (stereo not given) the results were Giardia killer 15, ELG1 DNA repair inconclusive, IL-1B inflam inh 0, TDP1 cell noCPT 0%, TDP1 inh 0% and DT40 TDP1 CPT -3%.
Screening O=C(NC1CCN(Cc2ccc3ccccc3c2)CC1)c1ccccc1 returned Giardia killer -7, ELG1 DNA repair -16%, IL-1B inflam inh -16, TDP1 cell noCPT 18µM* and DT40 TDP1 CPT 18µM*.
Screening CCOc1ccccc1NC(=O)CSc1nc2cc(O)ccc2c(=O)n1-c1ccc(OC)c(OC)c1 returned Giardia killer 12, ELG1 DNA repair inconclusive, IL-1B inflam inh 34, TDP1 cell noCPT inconclusive and DT40 TDP1 CPT 18µM*.
For Cc1ccc(S(=O)(=O)N2c3ccccc3OCC2c2ccccc2)cc1 (stereo not given) the results were Giardia killer 3, ELG1 DNA repair inconclusive, IL-1B inflam inh 5, TDP1 cell noCPT 16µM*, TDP1 inh -5% and DT40 TDP1 CPT 29µM*.
For CCOc1cc(/C=C2/C(=O)ON=C2C)ccc1O the results were Giardia killer 7, ELG1 DNA repair -2%, IL-1B inflam inh -10, TDP1 cell noCPT 5% and DT40 TDP1 CPT -17%.
O=C(c1ccc(NS(=O)(=O)c2ccccc2)cc1)N1CCOCC1 was read as Giardia killer -11, ELG1 DNA repair 0%, IL-1B inflam inh -20, TDP1 cell noCPT 10µM* and DT40 TDP1 CPT 6%.
`Cc1ccc(S(=O)(=O)Nc2c(Cl)c(Cl)c(O)c3ccccc23)cc1` gave ELG1 DNA repair -11% and TDP1 inh 10%.
CCN(CC)C(=O)CSc1ncnc2c1cnn2Cc1ccccc1 was read as Giardia killer 8, ELG1 DNA repair inconclusive, IL-1B inflam inh -3, TDP1 cell noCPT 12µM*, TDP1 inh 4% and DT40 TDP1 CPT -28%.
`C=CCc1ccccc1OCCSc1nc(-c2ccc(C(C)(C)C)cc2)nc2cc(=O)[nH]n12` gave TDP1 cell noCPT inconclusive, TDP1 inh 5% and DT40 TDP1 CPT 23µM*.
NC(=S)n1[nH]c(-c2ccc([N+](=O)[O-])cc2)c(N=Nc2ccccc2[N+](=O)[O-])c1=O was read as Giardia killer 31, ELG1 DNA repair inconclusive, IL-1B inflam inh 4, TDP1 cell noCPT inconclusive, TDP1 inh 0% and DT40 TDP1 CPT inconclusive.
Screening COc1ccc(-c2cc(C(F)(F)F)n3nc(C(=O)N4CCCC4)cc3n2)cc1 returned Giardia killer -5, ELG1 DNA repair -11%, IL-1B inflam inh -2, TDP1 cell noCPT -20%, TDP1 inh 1% and DT40 TDP1 CPT -29%.
`COc1ccc(NC(=O)c2nc[nH]c2C(=O)NCc2ccccc2)cc1` gave Giardia killer -12, ELG1 DNA repair -16%, IL-1B inflam inh -19, TDP1 cell noCPT inconclusive, TDP1 inh 1% and DT40 TDP1 CPT inconclusive.
For Cc1cc(C)cc(NC(=O)Cn2c(C)cc(C)c(C#N)c2=O)c1 the results were TDP1 cell noCPT -15%, TDP1 inh -4% and DT40 TDP1 CPT 6%.
For O=C(c1cccnc1)C1CCCN(Cc2ccc3c(c2)CN(C(=O)c2cnccn2)CCO3)C1 (stereo not given) the results were TDP1 cell noCPT -17% and DT40 TDP1 CPT 24%[9.04 µM].
`Cc1cccc(C)c1NC(=O)Cn1cc(C(=O)C2CC2)c2ccccc21` gave TDP1 cell noCPT -10%, TDP1 inh -2% and DT40 TDP1 CPT -15%.
`COc1ccccc1N1CCN(CCCCN2C(=O)C3CCCCN3C2=O)CC1` (stereo not given) gave Giardia killer 11, ELG1 DNA repair -26%, IL-1B inflam inh 21, TDP1 cell noCPT inconclusive and DT40 TDP1 CPT 26µM*.
For CCOc1ccc(Cn2nnc3c(=O)[nH]c(C4CCN(C(=O)c5ccccc5)CC4)nc32)cc1 the results were TDP1 cell noCPT inconclusive, TDP1 inh 2% and DT40 TDP1 CPT inconclusive.
Screening COc1ccc(C(=O)/C=C/C(=O)N(CC(=O)NC2CCCCC2)Cc2ccccc2)c(O)c1 returned Giardia killer 4, ELG1 DNA repair inconclusive, IL-1B inflam inh -100*, TDP1 cell noCPT 2.1µM*, TDP1 inh -2% and DT40 TDP1 CPT 1.5µM*.
`O=C(CCCn1c(=O)c2sccc2n(Cc2c(F)cccc2Cl)c1=O)NCc1ccccc1` gave TDP1 cell noCPT 16µM*, TDP1 inh -3% and DT40 TDP1 CPT inconclusive.
`Cn1c(SCC2CCCO2)nnc1C1CCN(Cc2ccc(-c3cccc(Cl)c3)o2)CC1` (stereo not given) gave TDP1 cell noCPT inconclusive and DT40 TDP1 CPT 0%[9.04 µM].
Screening CC(NC(=O)CCc1nnc(CCCc2ccccc2)o1)c1ccccc1 (stereo not given) returned Giardia killer 8, ELG1 DNA repair inconclusive, IL-1B inflam inh 47, TDP1 cell noCPT 5%, TDP1 inh -1% and DT40 TDP1 CPT 4%.
Cc1ccc(/C=C/c2ccc(=O)n(Cc3ccccc3Cl)n2)cc1 was read as Giardia killer -8, ELG1 DNA repair inconclusive, IL-1B inflam inh inconclusive, TDP1 cell noCPT 26µM* and DT40 TDP1 CPT 16µM*.
